# Source: PubChem (Sanford-Burnham Center for Chemical Genomics)
# Sampled rows, rich in hits. Any-hit rate of the full collection: about 4%.
# TWEAK Fn14 block: TWEAK-Fn14 signaling inhibition | TWEAK-stimulated Fn14 reporter cells, luciferase luminescence, 8 h | inhibition, % at 10 µM | 360,000 tested, 2% active; in the data active means inhibition above about 50%
# CF NFkB block: blocks PAF-induced NF-kB reporter in cystic fibrosis cells. 360,000 tested, 0.86% active. KKLEB NF-kB-GFP reporter, GFP fluorescence overnight. AID 588850. inhibition, % at 5 µM;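 active means at least 50% inhibition at 5 µM, scaled per plate between neutral and stimulator controls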;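 further: PAF is a Pseudomonas aeruginosa culture filtrate used as stimulus; plate controls were PAF-stimulated DMSO wells for no effect and unstimulated DMSO wells for full effect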
# KKLEB tox: reduces viability of KKLEB cystic fibrosis airway cells. KKLEB CF airway cells viability, ATPlite luminescence, overnight; stronger effect = lower value; cells stimulated with P. aeruginosa culture filtrate. AID 602141. 360,000 tested, 0.36% active. activity change (cytotoxicity), % at 5 µM;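 active means corrected activity change at or below -50% at 5 µM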
# Peg3 promoter: Peg3 promoter activity inhibition; HeLa PEG-Prom luciferase reporter, luminescence, overnight; 360,000 tested, 1.7% active; inhibition, % at 20 µM; AID 588405;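 active means inhibition of at least 50% at 20 µM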
# HIF-2a inh: blocks HIF-2a reporter activity; 786-0 RCC cells HIF-2a reporter, luciferase luminescence, overnight; 360,000 tested, 0.72% active; inhibition, % at 18.8 µM;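 active means inhibition of the luminescence signal of 40% or more relative to plate controls, in a single-dose primary screen at 18.75 µM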
# TROY signal inh: blocks TROY-dependent signaling in reporter cells. inhibition, % at 10 µM. 360,000 tested, 0.98% active. Q293 LMP1-TROYcd NF-kB luciferase reporter, 4 h;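 active means compounds whose plate-normalised and pattern-corrected inhibition of the luciferase reporter signal at the single screening dose is 50% or more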
# Active calls of the source: *; x = not tested or not shown; ! = not confirmed by another sample.
SMILES,TWEAK Fn14 block,CF NFkB block,KKLEB tox,Peg3 promoter,HIF-2a inh,TROY signal inh
CC1=CC(C)(C)NC(=S)N1c1ccc(N(C)C)cc1,9.0,3.3,7.2,-12.4,-19.1,3.5
O=C(Nc1cccc2c1CCCC2)c1ccccc1F,-5.2,6.1,-4.4,-46.0,-66.7,-24.1
C=CCN1C(=O)S/C(=C/c2ccc(Sc3nc4ccccc4[nH]3)o2)C1=O,73.2*,20.8,-11.6,-4.2,-16.3,51.5*
CC(=O)c1ccc2c(c1)CC1(C2)Cc2cc3c(cc2C1)C(=O)CC3 (centres undefined),56.5*,27.3,-8.4,-52.0,-27.3,51.2*
CCc1nnc(NC(=O)CCn2cnc3ccccc3c2=O)s1,6.6,7.8,0.7,-2.9,11.8,-10.7
CCc1ccc(C2CC(c3ccccc3)Nc3nc(N)nn32)cc1 (centres undefined),-9.1,7.0,2.8,-1.2,4.7,-11.8
O=C(CCN1C(=O)[C@H]2CC=CC[C@H]2C1=O)NCc1nc(-c2ccc(Cl)cc2)no1,10.9,6.3,-1.8,6.4,8.5,20.2
Cc1ccnc2nc(C(=O)Nc3nc4ccccc4s3)nn12,67.3*,-17.0,1.5,-105.4,-83.1,-45.6
COC(=O)C1CCC(=O)N1C(c1ccc(OC)cc1)c1cc(OC)c(OC)c(OC)c1 (centres undefined),13.1,52.3*,-19.9,-25.7,27.8,3.8
O=C(Cc1ccc(NC(=O)C2CCN(C(=O)C3CCCC3)CC2)cc1)Nc1ccc(C(=O)N2CCOCC2)cc1,2.1,-21.4,10.2,-3.2,3.5,-13.4
COc1ccc(NC(=O)N(C)[C@H]2C[C@H]3c4[nH]c5ccc(-c6ccc(OC)cc6)cc5c4CCN3C(=O)[C@H]2[C@H](C)O)cc1,16.3,12.6,-5.6,45.7,-52.1,-6.6
COc1ccc(NC(=O)c2cc3c(s2)CCC(C)C3)cc1S(=O)(=O)N1CCOCC1 (centres undefined),79.0*,14.8,-2.6,29.3,-49.5,51.3*
CCN(CC)CCNC(=O)CCc1c(C)nc2c(c(C)nn2-c2ccc(C)c(C)c2)c1C,-16.4,7.7,-6.4,82.1*,0.7,-41.2
C=CCOc1ccc(C[C@H](N)C(=O)NC[C@H]2O[C@@H](n3cc(C)c(=O)[nH]c3=O)C[C@@H]2O)cc1,5.0,-50.5,11.4,-4.3,9.3,1.2
Cc1cn([C@H]2C[C@H](O)[C@@H](CNC(=O)[C@H](N)Cc3cn(COCc4ccccc4)cn3)O2)c(=O)[nH]c1=O,51.0*,-14.2,6.7,14.1,-0.7,-18.0
COc1cccc(NC(=O)c2cc([N+](=O)[O-])ccc2NC(=O)CNCC2CCCO2)c1 (centres undefined),-6.9,-16.5,6.8,20.6,17.0,-0.3
O=C(O)CCC(=O)c1ccc2c(c1)OCCO2,-30.2,-2.0,6.3,-26.8,-25.8,-13.0
COc1ccc(-c2nn(-c3ccccc3)cc2/C=N/O)cc1,-5.5,9.9,6.1,3.4,-41.2,-28.7
C[C@@H]1C[C@H]2[C@@H]3CCC4=CC(=O)C=C[C@]4(C)[C@@]3(F)[C@@H](O)C[C@]2(C)[C@@]1(O)C(=O)COP(=O)(O)O,-22.3,67.3*,-39.4,-7.0,17.5,16.3
CCN(CC)C(=O)C1CCCN(c2ncnc3c2cnn3-c2ccc(Cl)cc2)C1 (centres undefined),70.6*,-1.2,-5.6,55.6*,50.1*,63.0*
CCOC(=O)c1cnc2ccccc2c1NCc1ccco1,-3.9,-11.5,-7.3,-8.9,-29.5,-39.0
Cc1cc(C(=O)COC(=O)C2CCN(C(=O)c3ccc(Cl)cc3)CC2)c(C)n1CC1CCCO1 (centres undefined),67.9*,16.5,-6.7,-141.7,-17.2,19.2
CN(C)CCNC(=O)c1ccc(Sc2ccc(Br)cc2)c([N+](=O)[O-])c1,-19.6,18.7,-5.8,93.9*,8.8,-18.7
CC(=O)Nc1ccc(-c2ccnc3c2CC(C(=O)NCC2CC2)O3)cc1 (centres undefined),21.9,3.9,-19.4,8.5,9.1,5.7
Cc1ccc(NC2CCCN(C(=O)C3CCCCC3)C2)cc1C (centres undefined),69.4*,21.8,-12.7,24.9,4.4,-20.7
SMILES,TWEAK Fn14 block,CF NFkB block,KKLEB tox,Peg3 promoter,HIF-2a inh,TROY signal inh
CCCCNc1c(-c2ccc(OC)c(SC3CCCCC3)c2)nc2ccc(C)cn12,59.2*!,22.4,-6.2,97.9*,-49.8,13.1
CN1C=C/C(=C\c2cc[n+](C)c3ccccc23)c2ccccc21,27.6,56.1*,-28.8,10.7,-12.7,1.4
CCC(C)(C)NC(=O)C(c1ccc(OC)cc1)N(C(=O)CCC(=O)Nc1cc(C)on1)c1ccccc1OC (centres undefined),57.0*,-5.5,23.2,21.3,13.3,10.8
CC(C)(C)OC(=O)CC[C@@H](C(=O)NCCCCCCCCCCC(=O)N1CCN(C(=O)OC(C)(C)C)CC1)n1cc(CCCCCNC(=O)OC(C)(C)C)nn1,13.3,-3.0,8.2,1.5,-12.9,-14.2
O=C(O)CCCNS(=O)(=O)c1ccccc1,62.5*,0.2,2.0,-2.5,2.9,8.5
CC(C)(C)c1nn(-c2ccccc2)c2[nH]c(=O)c(CNCc3ccco3)cc12,6.7,-3.9,12.4,-9.7,27.1,23.9
C#CCOCCOCCOCCNc1nc(N2CCN(C(=O)CCCCCCCCCCNC(=O)[C@H](CCCCN)n3cc(CCO)nn3)CC2)nc(N2CCN(C(=O)CCCCCCCCCCNC(=O)[C@H](CCCN=C(N)N)n3cc(C[C@@H](C)CC)nn3)CC2)n1,-7.6,-12.5,9.1,13.0,19.7,7.7
O=c1c(=NNc2ccccc2Cl)c(=O)c2ccccc12,97.6*,-8.8,-44.1,-6.3,-144.2,66.7*
